Screen size: about 2,000 compounds; about 250 (12%) were called active. This excerpt belongs to a sample that is enriched for actives. Values without a mark were called inactive. Cut-off read from the data, not from the text of the source: active = hERG blockade below about -20% or above about 20%; inactive = in between.
target: Voltage-gated inwardly rectifying potassium channel KCNH2 (Homo sapiens) (UniProt Q12809); experiment: KCNH2 potassium channel function modulators, cell-based (AID 376); conditions: hERG-expressing cells, channel activity single-concentration screen; concentration not given here;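 note: 0% = buffer alone and 100% = reference blocker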
Sequence (Q12809 whole entry, looked up): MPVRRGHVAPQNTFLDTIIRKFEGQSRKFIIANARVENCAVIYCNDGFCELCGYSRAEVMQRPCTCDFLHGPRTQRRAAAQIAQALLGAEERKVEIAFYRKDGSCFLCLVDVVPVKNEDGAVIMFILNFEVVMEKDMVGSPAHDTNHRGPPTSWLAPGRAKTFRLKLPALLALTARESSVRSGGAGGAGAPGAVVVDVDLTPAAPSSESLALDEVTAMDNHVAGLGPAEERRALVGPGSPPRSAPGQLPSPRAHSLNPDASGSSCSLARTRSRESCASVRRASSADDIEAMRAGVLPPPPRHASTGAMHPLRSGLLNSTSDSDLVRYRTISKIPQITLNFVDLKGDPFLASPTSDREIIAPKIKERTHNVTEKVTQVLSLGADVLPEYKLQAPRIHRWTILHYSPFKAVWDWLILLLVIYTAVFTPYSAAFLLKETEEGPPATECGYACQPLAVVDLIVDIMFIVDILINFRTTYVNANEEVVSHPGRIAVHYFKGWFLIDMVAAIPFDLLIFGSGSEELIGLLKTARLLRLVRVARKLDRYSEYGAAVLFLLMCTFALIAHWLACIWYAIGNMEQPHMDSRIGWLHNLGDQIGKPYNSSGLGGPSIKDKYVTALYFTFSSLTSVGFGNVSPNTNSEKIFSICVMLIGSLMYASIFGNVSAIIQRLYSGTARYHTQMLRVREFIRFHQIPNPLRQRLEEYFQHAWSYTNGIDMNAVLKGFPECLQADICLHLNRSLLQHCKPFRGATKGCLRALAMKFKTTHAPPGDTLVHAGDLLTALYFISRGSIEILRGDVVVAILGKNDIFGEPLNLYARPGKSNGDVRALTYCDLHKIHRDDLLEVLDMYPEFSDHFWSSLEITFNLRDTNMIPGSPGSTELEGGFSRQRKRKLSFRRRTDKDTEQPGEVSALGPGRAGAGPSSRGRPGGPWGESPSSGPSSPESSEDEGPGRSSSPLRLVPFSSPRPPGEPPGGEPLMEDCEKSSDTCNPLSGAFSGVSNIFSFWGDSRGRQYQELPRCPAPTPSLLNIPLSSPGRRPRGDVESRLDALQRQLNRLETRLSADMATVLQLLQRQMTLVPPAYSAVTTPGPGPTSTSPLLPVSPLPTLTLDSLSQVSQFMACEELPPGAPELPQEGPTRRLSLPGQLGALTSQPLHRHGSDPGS

SMILES | hERG blockade
COc1ccc2c(=O)cc(-c3ccncc3)oc2c1OC | 72.1% (active)
c1cncc(CNCc2cccnc2)c1 | 5.77%
CN(C)CCNCCN | 4.72%
CC12CCC(O)CC1CCC1C2CCC2(C)C(c3cc(C(F)(F)F)n[nH]3)CCC12 (stereo not given) | 8.14%
O=C(O)CSc1ccccc1C(=O)O | -2.77%
Cc1nc([N+](=O)[O-])cn1-c1nc2ccccn2c1[N+](=O)[O-] | -4.23%
CC1(CO)C(O)CCC2(C)C1CCC1CC3CC12CCC3(O)COC(=O)CN (stereo not given) | 14.2%
CC(C)(SCc1ccccc1)C(N)C(=O)O (stereo not given) | 2.47%
N=C(N)SCCON1C(=O)c2ccccc2C1=O | -2.21%
Nc1nc(-c2cc(-c3cccc4ccccc34)nc(N)n2)cc(-c2cccc3ccccc23)n1 | 3.59%
CC[N+](C)(CC)CCN1C(=O)c2ccccc2S1(=O)=O | -0.137%
NC(Cc1cccnn1)C(=O)O (stereo not given) | 5.87%
O=C1c2ccccc2C(=O)c2c(Nc3cc4c5c(ccc6c7ccc8c9c(cc(Nc%10cccc%11c%10C(=O)c%10ccccc%10C%11=O)c(c3c56)c97)-c3ccccc3C8=O)C(=O)c3ccccc3-4)cccc21 | 34.1% (active)
OC(c1cc(C23CC4CCC2CC(C4)C3)nc2c(Cl)cc(Cl)cc12)C1CCCCN1 (stereo not given) | -0.23%
O=[N+]([O-])c1ccc(Cl)c(CNc2ncnc3c2ncn3C2CCCCO2)c1 (stereo not given) | 7.11%
COc1cc(C2SCCCCCCCCCCSC(c3ccc(O)c(OC)c3)SCCCCCCCCCCS2)ccc1O (stereo not given) | 2.15%
Cc1cc2nc3[nH]c4c(Cl)cc(Cl)cc4c3nc2cc1C | -2.06%
CC(C(=O)c1ccncc1)c1ccccn1 (stereo not given) | -1.76%
CC(C)C(=O)Cc1ccc2ccccc2n1 | -1.76%
N=C(N)c1ccc(N=Nc2c(O)ccc3c2[nH]c2ccccc23)cc1 | -25.6% (active)

SMILES | hERG blockade
Nc1ccc(S(=O)(=O)c2ccc(NC(=O)c3cccnc3)cc2)cc1 | 12.7%
Cc1cc(Cc2cc(C)cc(C(C)(C)C)c2O)c(O)c(Cc2cc(C)cc(C(C)(C)C)c2O)c1 | 15.5%
CC1NCCC(CC(=O)O)C1CC(=O)O (stereo not given) | -10.6%
Cc1ccc(C(N)=Nc2ccccc2)cc1 | 8.7%
NC(N)=NN=Cc1ccc(C2CCNCC2)cc1 | 6.62%
CN1CCC(CN2c3ccccc3Sc3ccccc32)C1 (stereo not given) | 42.9% (active)
O=C(O)c1ccc(S(=O)(=O)N=Nc2c(O)[nH]c3ccccc23)cc1 | -4.01%
NCC(O)CSCc1ccc(Cl)cc1 (stereo not given) | -14.3%
CC(=O)NC(Cc1c[nH]c2ccccc12)C(=O)O (stereo not given) | 2.72%
Oc1c(Cl)cc(CN(Cc2cc(Cl)c(O)c(Cl)c2)C2CCCCC2)cc1Cl | 1.49%
c1ccc2c(c1)-c1ccccc1C2N1CC2CCC(CC2)C1 | -7.32%
O=C(O)c1c(Br)c(Br)c(Br)c(Br)c1C1c2ccc(O)cc2Oc2cc(O)ccc21 | 2.46%
Cn1c(CC(O)c2nc3ccccc3n2C)nc2ccccc21 (stereo not given) | -5.68%
Nc1ccn(C2OC(COP(=O)(O)O)C(O)C2O)c(=O)n1 (stereo not given) | -9.61%
c1nc(NCCc2cnc[nH]2)c2[nH]cnc2n1 | -31% (active)
O=c1[nH]c(SCc2cccc([N+](=O)[O-])c2)nc2nc[nH]c12 | 7.87%
Cc1ccc(S(=O)(=O)Nc2cc(=O)[nH]c3c2CCC3)cc1 | 15.4%
Oc1cc(O)c2c(c1)OC(c1ccc(O)c(O)c1)C(OC1(c3cc(O)c(O)c(O)c3)Oc3cc(O)cc(O)c3C(O)C1O)C2 (stereo not given) | -3.37%
CC(=O)Nc1ccc2c(c1)C(=Nc1ccc(C(=O)O)cc1)c1ccccc1-2 | 19.5%
OC(c1cc(-c2ccc(Cl)cc2)nc2ccccc12)C1CCCCN1 (stereo not given) | 74.7% (active)
